# Measured values from the supplement of paper PMC4466236.
# The full ranking holds about 33,000 sequences; the median of “E-score (dimensionless, -0.5 to 0.5)” is about -0.058, and the highest 2% start at about 0.35. For the sample, the highest values were picked, then their nearest neighbours and some sequences at random.
# System: MvaT
# Assay: PBM 8-mer E-score (mean of HK and ME arrays) (E-score (dimensionless, -0.5 to 0.5)); higher = stronger relative binding preference
# Procedure, shortened: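 Full-length P. aeruginosa MvaT carrying an N-terminal glutathione S-transferase tag was tested by protein binding microarray following a previously described protocol. Two universal double-stranded 60-mer arrays, ME and HK, were used, each with a constant 25-mer primer region and a variable 35-mer region covering all 8-mers. The rank-based E-score is the mean of the two arrays, parsed with a custom script. Its range runs from -0.5 to 0.5 for each 8-mer.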
row,Sequence,PBM 8-mer E-score
1,GGAGTCAA,-0.134
2,ATTATATG,0.416
3,ATAATAGA,0.364
4,CTACCCAC,-0.0554
5,AGAACTTA,0.256
6,GAAACGGA,-0.164
7,ATTAAAGA,0.264
8,AGATAACC,-0.021
9,GCTTTAAA,0.249
10,AAAATTAC,0.149
11,TCTTTAAA,0.227
12,GTTAAAAA,0.239
13,CGTTATAG,0.2
14,CGGAGCCA,-0.2
15,CTGGGATA,-0.0515
16,GATAACAA,0.263
17,CATAATCA,0.227
18,GTATTACA,0.224
19,AGATATTA,0.412
20,CATAGGAG,0.0253
21,GAAACAAA,0.271
22,ATCTCGAA,-0.0688

row,Sequence,PBM 8-mer E-score
1,CTATAAGA,0.188
2,CGGTGCTA,-0.21
3,ATACAAAA,0.304
4,CCAATTAG,0.073
5,AGGAACCT,-0.139
6,CCAAACGC,-0.0718
7,AAACCCTT,-0.0425
8,AACAATCT,0.0729
9,AAATTATA,0.45
10,AATTATCC,0.296
11,ATCTGGAC,-0.0431
12,GTTGGGGA,-0.0857
13,CACTACGA,-0.0417
14,GCATTTAA,0.326
15,CTAATTAC,0.322
16,AACCTTAC,-0.0526
17,AACCGAAG,0.0622
18,ATTTAAAC,0.398
19,ACAAATTA,0.35
20,CAGCCCTG,-0.254
21,AGAAATAG,0.216
22,GGCTTTGA,-0.0706

row,Sequence,PBM 8-mer E-score
1,GGTTTATA,0.242
2,AACGCGTG,-0.0417
3,AAAGTATT,0.27
4,AACATTAG,0.234
5,AACATATA,0.419
6,CGCACACG,-0.149
7,AATAATAG,0.402
8,GGTTATAC,0.0501
9,AATCTCGG,0.0949
10,CCTGCACG,-0.224
11,AAAGCGTT,0.0685
12,ATTTAGAA,0.321
13,ATTGTTAA,0.393
14,CATAATAA,0.334
15,ATAGTAAA,0.327
16,CGCAAGAG,0.0446
17,AGCCTTCG,-0.32
18,ACTTAAGT,0.314
19,ACTAATTG,0.308
20,ACCTGGGG,-0.366
21,TCTATAAA,0.103
22,CAAGTATA,0.373

row,Sequence,PBM 8-mer E-score
1,GCATTGGA,-0.0184
2,GATATAAC,0.372
3,AGTGCCGG,-0.0286
4,GTGATATA,0.247
5,ATAATAAT,0.463
6,ACCATATC,0.099
7,AAGAGCTT,-0.115
8,ATTTTACA,0.371
9,ACACTTGC,-0.00708
10,CACACCTA,0.0249
11,AAGTTATC,0.256
12,TTAAAAAA,0.305
13,AGTTAACT,0.377
14,AAACTTTA,0.357
15,AAAAGTTT,0.352
16,AGCAGACG,-0.169
17,ATTATCTG,0.355
18,ATATACAC,0.336
19,ACAATATC,0.258
20,AATTGTAA,0.305
21,CCAGGCAC,-0.347
22,ATTCGGTG,-0.00558

row,Sequence,PBM 8-mer E-score
1,TACGAGCA,-0.0785
2,ATTAATGG,0.262
3,GTTAACTA,0.362
4,CCTATTAA,0.249
5,GCTAATGA,-0.138
6,GATACTAA,0.213
7,ACATAAAT,0.301
8,CCCTTCGC,-0.248
9,TAATACAA,0.397
10,GCCGTCAC,-0.163
11,TACTCTGA,-0.066
12,AATGGGAT,0.138
13,AACTATAC,0.227
14,ACAATTAT,0.378
15,AACATGTT,0.295
16,ATGTTAAC,0.363
17,AATATTTC,0.404
18,CTTTATTC,0.209
19,ATACATCA,0.192
20,AACTTTCT,0.22
21,GCTTATGA,-0.0922
22,ACGTTAGC,-0.113
